Among all 310,000 compounds or so, about 14,000 (4.5%) showed an effect of 50% or more. Effects have a minus sign here. The list comes from a sample in which strong results are over-represented; it also holds similar structures and randomly drawn compounds.
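Further: peak tail current of the secondary pulse compared with the same well before compound.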

For the assay, the target named is human ether-à-go-go-related gene (hERG) potassium channel (human, UniProt Q12809). In words: primary screen, population patch clamp on CHO cells stably expressing hERG; higher = less effect of the substance.
Sequence of human ether-à-go-go-related gene (hERG) potassium channel (Q12809 whole entry, looked up): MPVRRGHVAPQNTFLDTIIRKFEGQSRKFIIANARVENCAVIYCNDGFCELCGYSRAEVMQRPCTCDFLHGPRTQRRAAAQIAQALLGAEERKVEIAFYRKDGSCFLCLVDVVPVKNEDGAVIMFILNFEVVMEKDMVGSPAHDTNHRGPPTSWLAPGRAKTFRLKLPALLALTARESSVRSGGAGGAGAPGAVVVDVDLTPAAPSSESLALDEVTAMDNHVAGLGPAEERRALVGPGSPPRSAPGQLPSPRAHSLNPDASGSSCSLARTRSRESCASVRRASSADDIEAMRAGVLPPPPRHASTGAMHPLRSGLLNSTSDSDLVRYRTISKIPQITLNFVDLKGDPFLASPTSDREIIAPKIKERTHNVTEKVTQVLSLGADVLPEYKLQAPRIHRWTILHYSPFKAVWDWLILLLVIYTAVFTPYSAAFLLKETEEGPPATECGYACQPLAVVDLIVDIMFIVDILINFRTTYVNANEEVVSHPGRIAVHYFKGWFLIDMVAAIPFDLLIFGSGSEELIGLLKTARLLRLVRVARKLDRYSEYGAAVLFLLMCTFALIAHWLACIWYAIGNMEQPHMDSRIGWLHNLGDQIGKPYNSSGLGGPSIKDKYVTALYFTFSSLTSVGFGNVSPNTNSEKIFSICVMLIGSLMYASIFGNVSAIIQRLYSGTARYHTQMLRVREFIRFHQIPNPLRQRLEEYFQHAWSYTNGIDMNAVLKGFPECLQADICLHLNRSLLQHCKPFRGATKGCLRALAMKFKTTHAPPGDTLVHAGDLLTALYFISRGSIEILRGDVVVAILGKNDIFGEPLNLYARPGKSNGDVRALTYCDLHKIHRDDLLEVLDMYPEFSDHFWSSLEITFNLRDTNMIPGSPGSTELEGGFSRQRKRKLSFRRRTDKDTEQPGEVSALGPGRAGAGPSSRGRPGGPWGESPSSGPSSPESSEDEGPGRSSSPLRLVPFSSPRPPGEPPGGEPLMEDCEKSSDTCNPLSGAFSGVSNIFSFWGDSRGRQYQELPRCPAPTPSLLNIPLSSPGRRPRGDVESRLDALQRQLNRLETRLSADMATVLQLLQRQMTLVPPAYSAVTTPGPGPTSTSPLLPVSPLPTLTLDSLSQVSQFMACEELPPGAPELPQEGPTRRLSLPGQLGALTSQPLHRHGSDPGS
Consider `Clc1ccc(-c2cnc3n2CCC3)cc1`, for which the “hERG current change (%, negative = inhibition) at 10uM” value is -23.1%.
The value for `Cc1cccc(N2CCN(CCCNC(=O)C3CCCN(c4ncnc5c4nc4n5CCCCC4)C3)CC2C)c1` (centres unmarked) was -67.8%; that for `CN1CCN(S(=O)(=O)c2ccc3c(c2)NC(=O)CS3)CC1` was 13.3%; that for `COc1ccc(NS(=O)(=O)c2cccc(C(=O)NCC(c3ccc(OC)cc3)N3CCOCC3)c2)cc1` (centres unmarked) was -26.1%.
In the case of `CCOC(=O)N1CCN(C(=O)CSc2nnc(COc3ccc(Cl)cc3)o2)CC1`, the “hERG current change (%, negative = inhibition) at 10uM” value was -37.8%.
In the case of `CN(Cc1ccon1)Cc1cn[nH]c1-c1ccc(-c2ccccc2)cc1`, the “hERG current change (%, negative = inhibition) at 10uM” value is given as -10.4%.
Regarding `COc1ccc(Cl)cc1NC(=O)CSc1nnc(CNC(=O)c2cccs2)o1`, the “hERG current change (%, negative = inhibition) at 10uM” value is recorded as -39.8%.
As to `COc1cc(C(=O)NCCNC(=O)c2ccc(C)nc2)cc(OC)c1OC`, the “hERG current change (%, negative = inhibition) at 10uM” value is listed as 11.8%.
The value for `Cc1cc(C)c(NC(=O)c2cn3c4c(c(N5CCN(C)CC5)c(F)cc4c2=O)OCC3C)c(C)c1` (centres unmarked) was -51.7%; that for `CCOc1ccccc1NC(=O)CSc1ccc(-c2ccco2)nn1` was -16.6%.
The value for `CC1COc2c(N3CCN(C)CC3)c(F)cc3c(=O)c(C(=O)O)cn1c23` (centres unmarked) was 18.2%; that for `O=C(Nc1cccc(O)c1)C1CCCN1C(=O)OCc1ccccc1` (centres unmarked) was -7.35%; that for `Cc1ccc(CN2CCCC(C(=O)N3CCCC3)C2)cc1.O=C(O)C(=O)O` (centres unmarked) was -5.83%.
For the molecule `COc1cccc(SCc2noc(C(=O)NCC3CCCO3)c2C(=O)O)c1` (centres unmarked), the “hERG current change (%, negative = inhibition) at 10uM” value came to 11.9%.
The value for `COC(=O)c1[nH]c2ccc(Br)cc2c1NC(=O)CN1CCN(C2CCCCC2)CC1` was -78.7%; that for `COc1ccc(NC(=O)CSc2nnc(-c3ccccc3)n2Cc2ccco2)c(OC)c1` was -26.4%; that for `COc1ccc(CC(=O)NC(c2ccccc2)c2ccc(C)cc2)c(OC)c1` (centres unmarked) was 11.3%.
On to `Cc1ccc(CN(C)CC(=O)Nc2cccc([N+](=O)[O-])c2)o1`, for which the “hERG current change (%, negative = inhibition) at 10uM” value is -58.4%.
For the molecule `COc1cccc(NC(=O)CN(C)C(=O)/C=C/c2cn(Cc3ccccc3)nc2-c2cccnc2)c1`, the “hERG current change (%, negative = inhibition) at 10uM” value was -59.4%.
Turning to `COc1ccccc1N1CCN(C(=O)COc2cc(C)ccc2C)CC1`, the “hERG current change (%, negative = inhibition) at 10uM” value is given as -18.3%.
Take `Cc1ccnc(NC(=O)C2CCN(S(=O)(=O)c3ccc(C)c(C)c3)CC2)c1`: the “hERG current change (%, negative = inhibition) at 10uM” value was 4.97%.
`COC(=O)COc1ccc2c(-c3ccc(OC)cc3)cc(=O)oc2c1`: the “hERG current change (%, negative = inhibition) at 10uM” value came out at -39.2%.
For the molecule `CC1(c2ccccc2)NC(=O)N(CC(=O)N2CCOCC2)C1=O` (centres unmarked), the “hERG current change (%, negative = inhibition) at 10uM” value is 3.77%.
The value for `O=C(NCc1ccc(F)cc1)c1c2c(nc3ccccc13)CCN(Cc1ccccc1)C2` was -22.2%; that for `O=C(NCc1ccc2c(c1)OCO2)C1CC(=O)N(CCc2ccccc2)C1` (centres unmarked) was 3.54%; that for `O=C(c1ccccn1)N(Cc1ccco1)C1(C(=O)NC2CCCC2)CCCCC1` was -5.62%.
With `CCOc1ccc(N=Cc2c(O)n(-c3ccc(C)c(C)c3)c(=O)[nH]c2=O)cc1`, the “hERG current change (%, negative = inhibition) at 10uM” value was -1.8%.
Regarding `O=C(OCc1csc(-c2ccccc2)n1)c1ccccc1O`, the “hERG current change (%, negative = inhibition) at 10uM” value amounted to 29.6%.
Under `O=C(Nc1ccccc1)C1CCN(C(=O)c2ccc([N+](=O)[O-])cc2)CC1` stands -71.4%.
`CCOc1ccc(-c2c[n+]3c(n2-c2ccccc2)CCCCC3)cc1.[Br-]`: the “hERG current change (%, negative = inhibition) at 10uM” value is -64.7%.
The value for `Cl.NS(=O)(=O)c1ccc(CCNCc2cccs2)cc1` was 4.04%.
Take `COc1ccc(Cl)cc1NC(=O)C1CC(=O)N(c2ccc(F)cc2)C1` (centres unmarked): the “hERG current change (%, negative = inhibition) at 10uM” value was 4.41%.
The value for `CC1(C)CC(C)(c2ccc(O)cc2O)N(c2cccc(Cl)c2)C(=S)N1` (centres unmarked) was 2.04%; that for `CCCCCC1CC(CC(=O)NC(=S)Nc2ccc([N+](=O)[O-])cc2)C(=O)O1` (centres unmarked) was -0.0907%.
The value for `COc1ccc(NC(=S)N2CCN(C(=O)C3CCCO3)CC2)cc1` (centres unmarked) was 11.8%; that for `CCCc1cc(=O)[nH]c(SCC(=O)N2CCN(c3ccc(F)cc3)CC2)n1` was -15.2%.
With `Cc1cc(C)n(-c2cc(C(C)(C)C)nc3c(-c4ccccc4)cnn23)n1`, the “hERG current change (%, negative = inhibition) at 10uM” value is reported as 14.6%.
In the case of `CCOC(=O)c1[nH]c(Cc2[nH]c(C(=O)OCC)c(C)c2CCC(=O)OC)c(CCC(=O)OC)c1C`, the “hERG current change (%, negative = inhibition) at 10uM” value is given as 3.71%.
As to `COc1cc(CCCN2C(=S)NC[C@H]2Cc2ccc(O)cc2)cc(OC)c1OC`, the “hERG current change (%, negative = inhibition) at 10uM” value is listed as -16.4%.
Under `COc1ccc(CN2CCN(C(C)C(=O)NC(C)c3ccc(F)cc3)CC2)cc1F` (centres unmarked) stands -62%; under `COc1cc(CNn2c(C)n[nH]c2=S)cc(Cl)c1OCc1ccc(F)cc1`, 14.4%; under `CC1CC(C)CN(C(=O)C2CCCN(c3ncnc4c3nc3n4CCCCC3)C2)C1` (centres unmarked), -35.8%.
Under `Cc1ccc(SCCOCCN2CC(C)OC(C)C2)cc1.Cl` (centres unmarked) stands -12.4%; under `Cc1c(CCOC(=O)c2ccc([N+](=O)[O-])cc2)sc[n+]1CC(=O)c1ccccc1.[Br-]`, -63.7%.

For the origin of these results see publication PMC4336329 (PLoS ONE, 2015).
